Structures are written as SMILES. Values joined by “and” are separate entries in the source; they are usually repeats but may differ in a detail not shown here. Identical values can stand only once. Results filed as inconclusive are left out. Where a call stands in place of a potency, no number is given. Active and inactive are the calls of the source. Calls come from the whole dose curve; as a rule, active = well fitted inhibition curve with a large enough effect; inconclusive = small, poorly fitted or top-dose-only effect; inactive = no such curve, though single readings can be large or run the other way.

Assay [1] deals with N-terminal Xaa-Pro-Lys N-methyltransferase 1 (Homo sapiens) (UniProt Q9BV86). Description: qHTS Assay for Inhibitors of N-terminal methyltransferase 1 (NTMT1): LOPAC validation of the NTMT1 SAHH-coupled ThioGlo3 Assay (AID 1347143). Note: nearly all actives have a fitted effect of over 70% in size. Summed up: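 Fluorescence read-out (excitation 340nm, emission 450nm) of SAH-derived thiol, measured via SAHH coupling and ThioGlo3, taken immediately and after a 30 min room-temperature reaction, then normalized to the background read. Enzyme: NTMT1 at 125nM; cofactor SAM 100uM in the added reagent.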
Sequence of N-terminal Xaa-Pro-Lys N-methyltransferase 1 (Homo sapiens) (Q9BV86 whole entry, looked up): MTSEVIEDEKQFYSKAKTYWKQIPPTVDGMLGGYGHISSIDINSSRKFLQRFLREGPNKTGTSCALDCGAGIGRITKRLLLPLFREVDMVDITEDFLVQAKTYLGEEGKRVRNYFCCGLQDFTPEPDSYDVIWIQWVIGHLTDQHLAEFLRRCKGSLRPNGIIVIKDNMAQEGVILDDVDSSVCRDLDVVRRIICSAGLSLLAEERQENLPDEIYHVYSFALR

For assay [2], the system named is Zika virus NS2B-NS3 protease (unlinked). The assay is described as follows: Optimization of GU AMC qHTS for Zika virus inhibitors: Unlinked NS2B-NS3 protease assay (AID 1347151). Note: nearly all actives have a fitted effect of over 80% in size. Summed up: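 Noncovalent complex of NS2B hydrophilic domain and NS3 protease domain, 25 nM final, in 10 mM Tris-HCl pH 8.0, 0.01% Tween 20. AMC fluorescence change over 15 min at room temperature was fitted to a 4-parameter Hill equation.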
(Quantitative high-throughput screening tests each substance at several concentrations.)

In assay [3] the target is Furin (Homo sapiens) (UniProt P09958). Description: Furin counterscreen qHTS for Zika virus inhibitors (AID 1347149). Note: nearly all actives have a fitted effect of over 70% in size. Summed up: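 Fluorogenic cleavage of BOC-RVRR-AMC (2 microM final, Km ~15 µM) was monitored (ex 340, em 450 nm) at 37C after 15 min RT preincubation of 5 nM furin with compounds in HEPES pH 7.0 buffer with CaCl2 and Triton X-100. Percent inhibition was fitted to a 4-parameter Hill curve.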
Sequence of Furin (Homo sapiens) (P09958 whole entry, looked up): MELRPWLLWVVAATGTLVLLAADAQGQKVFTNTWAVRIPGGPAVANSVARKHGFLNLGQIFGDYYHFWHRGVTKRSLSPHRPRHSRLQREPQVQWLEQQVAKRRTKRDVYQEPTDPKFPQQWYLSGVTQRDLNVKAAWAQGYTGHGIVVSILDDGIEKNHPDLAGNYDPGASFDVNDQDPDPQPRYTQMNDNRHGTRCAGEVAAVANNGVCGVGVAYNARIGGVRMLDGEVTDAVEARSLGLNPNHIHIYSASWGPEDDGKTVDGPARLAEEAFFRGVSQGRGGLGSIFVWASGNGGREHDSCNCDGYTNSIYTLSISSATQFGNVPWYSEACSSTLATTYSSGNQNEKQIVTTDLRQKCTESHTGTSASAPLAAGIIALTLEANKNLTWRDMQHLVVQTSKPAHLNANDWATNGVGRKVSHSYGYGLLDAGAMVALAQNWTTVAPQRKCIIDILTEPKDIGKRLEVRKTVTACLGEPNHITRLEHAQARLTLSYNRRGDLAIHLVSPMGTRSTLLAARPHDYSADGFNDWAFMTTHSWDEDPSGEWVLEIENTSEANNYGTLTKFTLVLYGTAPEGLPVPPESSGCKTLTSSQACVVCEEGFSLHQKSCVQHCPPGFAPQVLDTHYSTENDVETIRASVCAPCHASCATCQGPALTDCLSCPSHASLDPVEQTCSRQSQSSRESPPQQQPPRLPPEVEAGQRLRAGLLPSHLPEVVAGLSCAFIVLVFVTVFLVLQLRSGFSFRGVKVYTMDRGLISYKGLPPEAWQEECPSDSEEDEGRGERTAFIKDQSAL
(In general: Counterscreens check selectivity or assay interference.)
Potency is the fitted concentration of half-maximal effect.

For `CCCCN(CCCC)CC(O)c1cc(Cl)cc2c1-c1ccc(Cl)cc1/C2=C/c1ccc(Cl)cc1` (stereo unspecified), the Potency entry in assay [1] and in assay [2] was “inactive” each time. Regarding `CN(C)CCCN1c2ccccc2CCc2ccccc21`, the Potency result in assay [2] is “inactive”.

As to `OCCN1CCN(CCCN2c3ccccc3Sc3ccc(Cl)cc32)CC1`, the Potency entry in assay [2] is “inactive”. Turning to `CC(C)(C(=O)O)c1ccc(C(O)CCCN2CCC(C(O)(c3ccccc3)c3ccccc3)CC2)cc1` (stereo unspecified), the Potency result in assay [1] and in assay [2] was “inactive” each time. Consider `CC1=C(/C=C/C(C)=C/C=C/C(C)=C/C(=O)O)C(C)(C)CCC1`, for which the Potency result in assay [2] was “inactive”. As for `N[C@H](C(=O)O)c1ccc(O)cc1`, the Potency entry in assay [3] and in assay [2] was “inactive” throughout. Take `CN1CCN(C2Cc3ccccc3Sc3ccc(Cl)cc32)CC1` (stereo unspecified): in assay [2], the Potency result was “inactive”.

On to `Cc1cc(C(C#N)c2ccc(Cl)cc2)c(Cl)cc1NC(=O)c1cc(I)cc(I)c1O` (stereo unspecified), for which the Potency in assay [3] was 7.64 µM (active) and 13.9 µM (active). Turning to `CC(C(O)c1ccc(O)cc1)N1CCC(Cc2ccccc2)CC1` (stereo unspecified), the Potency entry in assay [1] and in assay [2] was “inactive” throughout. Take `COCCOC(=O)C1=C(C)NC(C)=C(C(=O)OC/C=C/c2ccccc2)C1c1cccc([N+](=O)[O-])c1` (stereo unspecified): the Potency result in assay [1] and in assay [2] was “inactive” in each case. As for `CC(=O)c1ccc2c(c1)N(CCCN(C)C)c1ccccc1S2`, the Potency entry in assay [2] was “inactive”. On to `O=C1NC(=O)[C@@]2(CCOc3ccc(F)cc32)N1`, for which the Potency entry in assay [1] and in assay [2] was “inactive” in each case. In the case of `NC(=O)c1ncn([C@@H]2O[C@H](CO)[C@@H](O)[C@H]2O)n1`, the Potency entry in assay [1] and in assay [2] was “inactive” throughout.

As for `CN1CCC[C@@H]1Cc1c[nH]c2ccc(CCS(=O)(=O)c3ccccc3)cc12`, the Potency entry in assay [2] is “inactive”. On the same count and under the same terms, in the case of `C[C@]12C[C@H](O)[C@H]3[C@@H](CCC4=CC(=O)CC[C@@]43C)[C@@H]1CC[C@@H]2C(=O)CO` it was “inactive”. Regarding `CCCCc1ncc(/C=C(\Cc2cccs2)C(=O)O)n1Cc1ccc(C(=O)O)cc1`, the Potency result in assay [1] and in assay [2] was “inactive” in each case.

Take `C[C@]12CC[C@@H]3c4ccc(O)cc4CC[C@H]3[C@@H]1CCC2=O`: the Potency result in assay [1] and in assay [2] was “inactive” in each case. As for `Cc1cc(N)c2ccccc2[n+]1CCCCCCCCCC[n+]1c(C)cc(N)c2ccccc21`, the Potency is 39.8 µM (active) in assay [1] and 23.8 µM (active) in assay [2].

Consider `CNCCC(Oc1ccc(C(F)(F)F)cc1)c1ccccc1` (stereo unspecified), for which the Potency result in assay [1] and in assay [2] was “inactive” throughout. On to `CSc1ccc2c(c1)C(N1CCN(C)CC1)Cc1ccccc1S2` (stereo unspecified), for which the Potency result in assay [2] was “inactive”. Still for that read-out and setting: in the case of `CNC(=O)Oc1ccc2c(c1)[C@]1(C)CCN(C)[C@@H]1N2C` it was “inactive”. Take `CNCCCC1c2ccccc2C=Cc2ccccc21`: the results for the Potency in assay [1] and in assay [2] were 56.2 µM (active) and 26.7 µM (active), respectively. For `CC(C)NC[C@H](O)c1ccc(O)c(O)c1`, the Potency entry in assay [2] is “inactive”. As to `NC(N)=NCCC[C@H](N)C(=O)O`, the Potency entry in assay [1] and in assay [2] was “inactive” each time. In the case of `Nc1cc(=O)[nH]c(N)n1`, the Potency entry in assay [1] and in assay [2] was “inactive” each time.

Turning to `CN(C)CCC=C1c2ccccc2CCc2ccccc21`, the Potency entry in assay [1] and in assay [2] was “inactive” each time. With `CC(=O)OCC(=O)[C@@]1(O)CC[C@H]2[C@@H]3CCC4=CC(=O)CC[C@]4(C)[C@H]3C(=O)C[C@@]21C`, the Potency result in assay [1] and in assay [2] was “inactive” throughout. On to `CCN(CC)CCCC(C)Nc1c2ccc(Cl)cc2nc2ccc(OC)cc12` (stereo unspecified), for which the Potency is 39.8 µM (active) in assay [1] and 23.8 µM (active) in assay [2].

Take `CC1=C(CC(=O)O)c2cc(F)ccc2/C1=C\c1ccc(S(C)=O)cc1` (stereo unspecified): the Potency entry in assay [2] was “inactive”.

Values taken from PubChem BioAssay (NCATS).
